Source: PubChem BioAssay (NCI)
About 83,000 compounds went through this panel and 20% of them were active in at least one assay; those are over-represented in the sample as a whole.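 Testing used 96-well plates and a 48-hour single-concentration exposure. Example: -40 means 40% of the starting cells died.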 Unmarked numbers belong to inactive results. Activity calls are given as the source filed them. The calls were made as follows: active = growth percent below 10; inactive = the rest.

How the values were obtained:
Test in all cases: NCI-60 one-dose screen, 48 h (100 = growth as untreated, 0 = no growth, -100 = all killed)
Conditions in all cases: 10 µM unless noted
HCT-15 colon = tested on: HCT-15 colon
HT29 colon = tested on: HT29 colon
SNB-75 CNS = tested on: SNB-75 CNS
SNB-19 CNS = tested on: SNB-19 CNS
U251 CNS = tested on: U251 CNS
PC-3 prostate = tested on: PC-3 prostate
SK-MEL-5 melanoma = tested on: SK-MEL-5 melanoma
UACC-62 melanoma = tested on: UACC-62 melanoma
LOX IMVI melanoma = tested on: LOX IMVI melanoma
SK-MEL-28 melanoma = tested on: SK-MEL-28 melanoma

Compound | growth (HCT-15 colon) | growth (HT29 colon) | growth (SNB-75 CNS) | growth (SNB-19 CNS) | growth (U251 CNS) | growth (PC-3 prostate) | growth (SK-MEL-5 melanoma) | growth (UACC-62 melanoma) | growth (LOX IMVI melanoma) | growth (SK-MEL-28 melanoma)
CCN1C(=O)/C(=C/N2N=C(c3ccc(Cl)cc3)CC2c2ccc(OC)cc2)SC1=S (stereo not given) | 87.8% | 79.8% | 82.8% | 92.9% | 81.9% | 78.6% | 99.4% | 70.8% | 84.5% | 103%
C=C(C)[C@@H]1CC[C@]2(C(=O)NC(COC(=O)C(Cl)Cl)(COC(=O)C(Cl)Cl)COC(=O)C(Cl)Cl)CC[C@]3(C)[C@H](CC[C@@H]4[C@@]5(C)CC[C@H](OC(C)=O)C(C)(C)[C@@H]5CC[C@]43C)[C@@H]12 | 27.9% | 4.68% (active) | 81.2% | 70.6% | 23.4% | 11.1% | 62.1% | 81% | 32.4% | 86.9%
O=c1c2cc(Br)cc(Br)c2nc(-c2ccc(Cl)cc2)n1/N=C/c1cccc(F)c1 | 75.2% | 62.1% | -0.938% (active) | 57.6% | 43.3% | 67% | 70.9% | 74.6% | 62.4% | 85.1%
CSc1ccc(/C=C2\C=C(CC(=O)NCc3ccc(C(=O)c4ccccc4)cc3)c3cc(F)ccc32)cc1 | 5.88% (active) | -15.1% (active) | -18.4% (active) | 18.2% | -2.89% (active) | 12.4% | -51.4% (active) | 3.75% (active) | 5.66% (active) | 18.2%
O=C1SCN(Cc2ccccc2)CN1Cc1ccccc1 | 98% | 90.4% | 91% | 108% | 99.5% | 86.3% | 92.8% | 89.6% | 70.2% | 111%
O=c1nc(-c2ccccc2)c2cc(-c3ccc(N4CCOCC4)cc3)ccc2[nH]1 | 74% | 84.5% | 106% | 87.4% | 69.9% | 70.9% | 83.6% | 74.3% | 74.5% | 91.8%
Cc1cc(O)ccc1Sc1ccccc1[N+](=O)[O-] | 92.7% | 94.3% | 94.8% | 91.6% | 94.2% | 82.3% | 91.1% | 76% | 84.1% | 101%
COc1cc(C2CC(=O)Nc3c2cnn3C)cc(OC)c1OC (stereo not given) | 107% | 105% | 92% | 108% | 100% | 108% | 105% | 106% | 106% | 119%
CCOC(=O)Cc1cc(Br)c(OCc2ccccc2)c(Br)c1 | 88.7% | 99% | 87.3% | 97.9% | 90.2% | 84.1% | 104% | 70.8% | 87.6% | 106%
Cc1c2c(cc3c1[nH]c1ccccc13)C=NCC2 | 95.1% | 61.2% | 84% | 93.4% | 92.5% | 91% | 88.1% | 107% | 87.4% | 118%
Cn1cnc([N+](=O)[O-])c1S(=O)(=O)Oc1cccc2ccccc12 | 1.87% (active) | 10.9% | 83.2% | 98.8% | 57.6% | 57.4% | 93% | 80.7% | -45.1% (active) | 85.1%
Cc1ccccc1NC(=O)c1sc2nc3c(cc2c1N)C(=O)CCC3 | 32.8% | 21.1% | 13.1% | 46.1% | 49% | 30.3% | 18.6% | 36.9% | 47.4% | 52.8%
CCOC(=O)C1OC2(CCCC2)OC1C(=O)OCC (stereo not given) | 106% | 99.2% | 104% | 99.3% | 109% | 97.6% | 101% | 96.7% | 102% | 122%
Cc1cccc(/C=N/n2c(-c3ccc(Cl)cc3)nc3c(Br)cc(Br)cc3c2=O)c1 | 70.5% | 67.9% | 45.9% | 62% | 43% | 21.4% | 38.5% | 35.5% | 52.6% | 60.7%
Clc1ccccc1CNc1c2ccccc2nc2ccccc12 | 13.6% | 5.54% (active) | 43.1% | 25.8% | 23.2% | 17.1% | 41.8% | 41% | 4.83% (active) | 50.5%
CCCCCCCCCCCC1=NC(C)(C)CN1CC(C)O (stereo not given) | 6.24% (active) | -48.3% (active) | 61.8% | 96.8% | 33.9% | 51.4% | 34% | -49.4% (active) | 6.88% (active) | 59.8%
Cc1nc(N)nc2c1CCC(Nc1ccccc1)S2 (stereo not given) | 100% | 104% | 98.3% | 111% | 103% | 90.6% | 99.1% | 108% | 97% | 114%
CC(C)[C@@H]1C=C2CC[C@H]3[C@](C)(CN)CCC[C@]3(C)[C@H]2CC1 | 44.5% | -34.1% (active) | 64.8% | 104% | 14% | 69.6% | 69.3% | 86.3% | 43.6% | -82.1% (active)
O=C(c1ccccc1)c1cccc(C(Br)Br)c1 | 73.4% | 63.5% | 73.9% | 83.6% | 88.9% | 91.8% | 74% | 81.1% | 80.6% | 93.2%
CC1CCN(CCCCCOc2ccc3oc4ccc(Cl)cc4c(=O)c3c2)CC1 | -21.5% (active) | 1.54% (active) | 93.5% | 79.6% | 49.5% | 55.1% | 11.6% | -43.5% (active) | 7.78% (active) | 64.7%
